Measurements as given in PubChem BioAssay AID1159580 (chemical genetic matrix, 2015).
Values joined by “and” are separate entries in the source; they are usually repeats but may differ in a detail not shown here. Equal values may be shown once. Screen size: about 5,500 compounds; about 2,000 (36%) were called active. Roughly 18% stayed inconclusive and do not appear here. Rule as the data show it: active = normalized growth mostly below about 0.91 (no sharp cut-off); inconclusive = no clear call, values can overlap the other calls; inactive = mostly above about 0.92. The list shows a part of the results.

Test: chemical genetic growth profiling, strain panel (AID 1159580);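 also: tested at 20 µM; growth read once vehicle control cultures reached saturation at 30 °C; 1 = growth at the plate median or of vehicle wells; lower values mean less growth of the strain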
Conditions: S. cerevisiae deletion strains, growth OD

Measured: normalized growth

C[C@]12C=CC(=O)C=C1CCC1C2[C@@H](O)C[C@@]2(C)C1CC[C@]2(O)C(=O)CO (stereo not given in full)
inactive: locus YAL021C, strain ccr4, stronger effect = lower value 1 | locus YAL026C, strain drs2, stronger effect = lower value 0.992 | locus YAL030W, strain snc1, stronger effect = lower value 0.993 | locus YBL061C, strain skt5, stronger effect = lower value 0.999 | locus YBR009C, strain hhf1, stronger effect = lower value 0.993 | locus YBR021W, strain FUR4, stronger effect = lower value 0.979 | locus YBR023C, strain chs3, stronger effect = lower value 1 | locus YBR171W, strain sec66, stronger effect = lower value 1.01 | locus YBR229C, strain ROT2, stronger effect = lower value 0.99 | locus YBR231C, strain swc5, stronger effect = lower value 0.991 | locus YBR279W, strain paf1, stronger effect = lower value 1 | locus YCL011C, strain gbp2, stronger effect = lower value 1.01 | locus YCL016C, strain dcc1, stronger effect = lower value 0.988 | locus YCL029C, strain bik1, stronger effect = lower value 0.985 | locus YCL061C, strain MRC1, stronger effect = lower value 1.01 | locus YCL069W, strain vba3, stronger effect = lower value 0.981 | locus YCR088W, strain abp1, stronger effect = lower value 0.994 | locus YDL005C, strain med2, stronger effect = lower value 0.999 | locus YDL035C, strain GPR1, stronger effect = lower value 0.998 | locus YDL040C, strain nat1, stronger effect = lower value 0.995 | locus YDL074C, strain BRE1, stronger effect = lower value 1.01 | locus YDL101C, strain DUN1, stronger effect = lower value 0.99 | locus YDL134C, strain PPH21, stronger effect = lower value 0.986 | locus YDL185W, strain tfp1, stronger effect = lower value 0.974 | locus YDL192W, strain arf1, stronger effect = lower value 0.985 | locus YDR001C, strain nth1, stronger effect = lower value 0.997 | locus YDR069C, strain doa4, stronger effect = lower value 0.996 | locus YDR101C, strain arx1, stronger effect = lower value 0.983 | locus YDR137W, strain rgp1, stronger effect = lower value 1.03 | locus YDR150W, strain NUM1, stronger effect = lower value 0.998 | locus YDR159W, strain sac3, stronger effect = lower value 1 | locus YDR162C, strain NBP2, stronger effect = lower value 0.992 | locus YDR195W, strain ref2 0.969 | locus YDR297W, strain sur2, stronger effect = lower value 0.99 | locus YDR318W, strain mcm21, stronger effect = lower value 0.979 | locus YDR334W, strain swr1, stronger effect = lower value 0.992 | locus YDR335W, strain msn5, stronger effect = lower value 0.996 | locus YDR388W, stronger effect = lower value 0.98 | locus YDR392W, strain spt3, stronger effect = lower value 0.953 | locus YDR502C, strain sam2, stronger effect = lower value 0.992 | locus YEL003W, strain gim4, stronger effect = lower value 0.982 | locus YEL037C, strain rad23, stronger effect = lower value 0.989 | locus YEL061C, strain CIN8 (second series), stronger effect = lower value 0.99 | locus YEL061C, strain CIN8, stronger effect = lower value 0.997 | locus YER015W, strain faa2, stronger effect = lower value 1 | locus YER016W, strain bim1, stronger effect = lower value 1 | locus YER110C, stronger effect = lower value 0.975 | locus YER111C, strain swi4, stronger effect = lower value 0.999 | locus YER155C, strain BEM2 (second series), stronger effect = lower value 1.01 | locus YER155C, strain BEM2, stronger effect = lower value 0.978 | locus YER167W, strain BCK2, stronger effect = lower value 0.987 | locus YFR010W, strain ubp6, stronger effect = lower value 0.997 | locus YGL078C, strain dbp3, stronger effect = lower value 0.998 | locus YGL086W, strain mad1, stronger effect = lower value 1 | locus YGL167C, strain pmr1, stronger effect = lower value 1.01 | locus YGL173C, strain kem1, stronger effect = lower value 0.989 | locus YGL227W, strain vid30, stronger effect = lower value 0.993 | locus YGL240W, strain doc1, stronger effect = lower value 0.99 | locus YGL248W, strain PDE1, stronger effect = lower value 0.99 | locus YGL253W, strain hxk2, stronger effect = lower value 0.991 | locus YGR135W, strain pre9, stronger effect = lower value 0.995 | locus YGR229C, strain SMI1, stronger effect = lower value 0.993 | locus YGR252W, strain gcn5, stronger effect = lower value 1.06 | locus YHR013C, strain ard1, stronger effect = lower value 1.01 | locus YHR027C, strain rpn1, stronger effect = lower value 0.995 | locus YHR030C, strain SLT2, stronger effect = lower value 0.992 and 1.01 | locus YHR079C, strain IRE1 (second series), stronger effect = lower value 0.977 | locus YHR079C, strain IRE1, stronger effect = lower value 1 | locus YHR094C, strain hxt1, stronger effect = lower value 0.978 | locus YHR129C, strain ARP1, stronger effect = lower value 1.02 | locus YHR142W, strain chs7, stronger effect = lower value 0.99 | locus YHR200W, strain rpn10, stronger effect = lower value 0.981 | locus YIL066C, strain RNR3, stronger effect = lower value 0.989 | locus YIL073C, strain SPO22, stronger effect = lower value 0.946 | locus YIL125W, strain kgd1, stronger effect = lower value 0.982 | locus YIR030C, strain dcg1, stronger effect = lower value 0.984 | locus YJL092W, strain hpr5, stronger effect = lower value 0.995 | locus YJL095W, strain BCK1 (second series), stronger effect = lower value 1 | locus YJL095W, strain BCK1, stronger effect = lower value 1.01 | locus YJL115W, strain asf1, stronger effect = lower value 0.99 | locus YJL129C, strain trk1, stronger effect = lower value 0.977 | locus YJL134W, strain LCB3, stronger effect = lower value 0.988 | locus YJL154C, strain vps35, stronger effect = lower value 0.998 | locus YJL164C, strain tpk1, stronger effect = lower value 0.989 | locus YJL166W, strain qcr8, stronger effect = lower value 0.979 | locus YJL168C, strain set2, stronger effect = lower value 0.983 | locus YJL187C, strain SWE1 (second series), stronger effect = lower value 0.984 | locus YJL187C, strain SWE1, stronger effect = lower value 0.991 | locus YJR043C, strain POL32, stronger effect = lower value 0.998 | locus YJR066W, strain TOR1, stronger effect = lower value 0.942
